# Experimental data published in the supplement of paper PMC12067093, “Discovery and optimisation of a covalent ligand for TRIM25 and its application to targeted protein ubiquitination” (Chemical Science, 2025).
# Targets with the largest changes are over-represented here; the source holds about 21,000 in all.
# Compound: CC1Cc2ccccc2N1C(=O)C1CCCN(C1)C(=O)CCl (mixture of isomers) [TRIM25 ligand 11 (diastereomer mixture)]
# Test: probe-labelled cysteine peptide fold change vs DMSO (competition) (log2 fold change); higher = less target engagement (more negative = stronger competition)
# Conditions: 10 µM; THP-1; incubation time: 4 h
# 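Also: competitive chemoproteomic profiling in live THP-1 cells with an iodoacetamide desthiobiotin (IA-DTB) probe, comparing probe-labelled peptide intensities in compound-treated cells against DMSO-treated controls.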
row,Target,probe-labelled cysteine peptide fold change
1,EXOC5_O00471_194_YHDLECQLIQEFTSAQR (UniProt O00471),0.139
2,FBN2_P35556_941_CELDTACPR (UniProt P35556),0.213
3,FHL2_Q14192_275_GFLTERDDILCPDCGK (UniProt Q14192),-0.0813
4,ELP5_Q8TE02_151_LPCTTLCQVLHAVSHQDSCPGDSSSVGK (UniProt Q8TE02),0.0565
5,EPHX2_P34913_232_VTGIQLLNTPAPLPTSCNPSDMSHGYVTVKPR (UniProt P34913),0.149
6,EHHADH_Q08426_227+233_QHPGCLAQEACVR (UniProt Q08426),0.147
7,ENOSF1_Q7L5Y1_67_GTEVVVCAVNALAHHVLNK (UniProt Q7L5Y1),-0.0438
8,EDC4_Q6P2E9_838_ETCSTLAESPR (UniProt Q6P2E9),-0.0668
9,EIPR1_Q53HC9_95_VLTCAAVWR (UniProt Q53HC9),0.109
10,F2_P00734_407_WVLTAAHCLLYPPWDK (UniProt P00734),0.631
11,EXOSC8_Q96B26_60_LGNTTVICGVK (UniProt Q96B26),0.0322
12,FGD3_Q5JSP0_284_QEVCGNLTLQHHMLEPVQR (UniProt Q5JSP0),0.0112
13,ECM1_Q16610_269_FSCFQEEAPQPHYQLR (UniProt Q16610),0.855
14,ELP3_Q9H9T3_456_CSEETFR (UniProt Q9H9T3),0.298
15,EIF3M_Q7L2H7_52_GAEISEENSEGGLHVDLAQIIEACDVCLKEDDK (UniProt Q7L2H7),0.0157
16,FLNB_O75369_991_KVVPCLVTPVTGR (UniProt O75369),-0.0645
17,EIF1_P41567_94_NICQFLVEIGLAKDDQLK (UniProt P41567),-1.14
18,EEF1A1_P68104_411_FLKSGDAAIVDMVPGKPMCVESFSDYPPLGR (UniProt P68104),0.947
19,EIF1B_O60739_69_FACNGTVIEHPEYGEVIQLQGDQRK<|>EIF1_P41567_69_FACNGTVIEHPEYGEVIQLQGDQRK (UniProt P41567+O60739),-0.358

row,Target,probe-labelled cysteine peptide fold change
1,FASN_P49327_2369_AKLTPGCEAEAETEAICFFVQQFTDMEHNR (UniProt P49327),-0.0758
2,FAM111B_Q6SJ93_212_LCIYALK (UniProt Q6SJ93),-0.05
3,FTH1_P02794_91_KPDCDDWESGLNAMECALHLEK (UniProt P02794),0.166
4,FUBP3_Q96I24_109_IQAESGCK (UniProt Q96I24),0.00832
5,EIF3K_Q9UBQ5_87_CMIDQAHQEERPIR (UniProt Q9UBQ5),0.0313
6,FAM111B_Q6SJ93_351_NYYFCSLPR (UniProt Q6SJ93),-0.00273
7,FECH_P22830_403_QLTLSCPLCVNPVCR (UniProt P22830),0.0323
8,EFTUD2_Q15029_476_IEHTYTGGVDSDLGEAMSDCDPDGPLMCHTTK (UniProt Q15029),-0.11
9,ETFDH_Q16134_387_LTFPGGLLIGCSPGFMNVPK (UniProt Q16134),-0.688
10,FUBP3_Q96I24_366_CGLVIGK (UniProt Q96I24),-0.0888
11,FAR2_Q96K12_104+111_EDMQELLSCTNIIFHCAATVR (UniProt Q96K12),0.0855
12,FNBP1_Q96RU3_511_RQSGLYDSQNPPTVNNCAQDR (UniProt Q96RU3),0.269
13,FRRS1_Q6ZNA5_107_NAEDLNGPPIGSFTLIDSEVSQLLTCEDIQGSAVSHR (UniProt Q6ZNA5),0.66
14,FAM98B_Q52LJ0_220_INDALSCEYECR (UniProt Q52LJ0),-0.00202
15,F2_P00734_564_RGDACEGDSGGPFVMK (UniProt P00734),0.606
16,FAM241A_Q8N8J7_2_CSAGELLR (UniProt Q8N8J7),0.306
17,EPRS_P07814_1301+1309_VACVQVVIIPCGITNALSEEDK (UniProt P07814),-0.162
18,EIF3D_O15371_438_WTCCALLAGSEYLK (UniProt O15371),-0.0143
19,FH_P07954_434_LLGDASVSFTENCVVGIQANTER (UniProt P07954),-0.504
